Measured values reported in the supplement of paper PMC3334620.
In all, about 33,000 sequences were measured (“E-score (-0.5 to 0.5)”: median about -0.013, highest 2% from about 0.3 on). Many of the other results were omitted from the sample, so the highest values are more common in it than they were.

The sequences below were run against T1, Msn1 (UniProt P22148) (assay: PBM E-score (8-mer binding enrichment) (E-score (-0.5 to 0.5)); higher = stronger / more preferred TF binding). Details: protein concentration: 200 nM; construct: GST-full length.
T1 sequence: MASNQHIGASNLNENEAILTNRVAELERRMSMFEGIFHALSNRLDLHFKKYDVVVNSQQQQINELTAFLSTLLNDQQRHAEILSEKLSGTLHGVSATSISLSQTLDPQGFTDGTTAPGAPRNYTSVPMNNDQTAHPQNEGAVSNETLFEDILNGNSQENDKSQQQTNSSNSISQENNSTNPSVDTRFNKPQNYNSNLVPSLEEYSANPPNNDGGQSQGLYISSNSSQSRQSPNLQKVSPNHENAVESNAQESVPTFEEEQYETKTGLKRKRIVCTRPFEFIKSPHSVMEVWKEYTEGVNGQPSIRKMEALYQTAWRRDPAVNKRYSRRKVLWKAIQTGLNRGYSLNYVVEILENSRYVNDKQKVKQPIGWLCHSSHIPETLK
Protocol: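 Universal 'all 10-mer' protein binding microarrays (Agilent AMADID 015681) probed with GST-tagged S. cerevisiae TFs (full-length or DBD) made by in vitro transcription/translation (PURExpress), about 100-200 nM. Bound TF was detected with fluorescent anti-GST. Each ungapped 8-mer (which stands for itself and its reverse complement) is scored by the PBM enrichment score (E-score), a modified Wilcoxon-Mann-Whitney statistic from -0.5 to +0.5, computed with the Universal PBM Analysis Suite. Scale: above 0.35 generally sequence-specific binding.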

Sequence	PBM E-score
AAACAGTA	-0.0344
AGATTTTG	0.0738
AACTAGAA	0.062
AGGGACGG	-0.35
TACAAGGA	0.197
CGCATGTA	0.0633
AAGGGACA	0.44
GCTTTCCC	0.00071
ATTAGTCG	0.16
AAACCTTC	-0.288
ATATATTC	0.163
TTGACAAA	0.266
GTGCTGAA	-0.191
ATATCCGG	0.11
CCAGCCCC	-0.304
AGCGGACG	0.0534
ACGTCCGC	0.14
AAGTCCTG	0.292
CATAGACG	0.194
AAAAAGAA	0.036
GTCACGGA	0.308
CCTAGCCA	-0.0603
CCTTGCGA	0.028
ACATTAGC	0.147
GACATCTA	0.404

Sequence	PBM E-score
AGAACTCT	-0.119
ACACAAGC	0.0155
ACGTGTCT	0.16
CTCGATGA	-0.0098
ATTTCTCG	0.255
GGCGAAAA	0.24
CTGGTACA	0.329
GTTTAAAA	0.0898
AATGTGCG	-0.0792
ACGCAAGA	0.0419
GCACATGA	-0.0829
CTGTCTAA	0.111
ACAGGGAT	-0.147
TGGGGACA	0.433
GAAAAGTA	0.167
AATACCTG	-0.0275
AGGTCCTC	-0.119
CTTCATCA	-0.143
CTATTTCC	0.063
CACAAGCC	-0.139
CATAAAAA	0.181
AGACAATC	0.359
CGACAGAA	0.167
TCAGACCA	-0.0852
GCCTATAA	0.0368

Sequence	PBM E-score
CGTGTCGC	0.202
AGTTTTTC	0.0155
CGGCCACG	-0.189
GTGGGATA	-0.0948
CACCCGTG	-0.213
GTAAGCTA	0.0896
GGACAGAA	0.332
ATTTAATA	0.336
CTCCTTTC	-0.214
ATTAGCTA	-0.086
CTTGTCTC	0.319
CAAGCGTA	-0.0459
ACAGTACA	0.189
ATGACAAT	0.365
GATTGTAA	0.0176
AGTACATA	0.221
ATATGTCG	0.379
GCAGAGGC	-0.241
TACACAAA	0.205
CTCTTGTC	0.339
AATCTAAG	0.00698
TAGATTCA	-0.192
GTTGGAAA	0.165
AGTACATC	0.131
ATCGCCTC	-0.0571

Sequence	PBM E-score
ATTTGTCA	0.46
ATACCATA	0.0438
GACATTCC	0.456
CGCAATAA	0.212
TAAATCCA	0.0101
TTGAGCAA	-0.0524
CCCGGACA	0.425
ATGTCGTG	0.337
CGAAGCAC	0.0622
GTGTACCA	0.189
CGACAGGC	-0.152
CGATGAGC	-0.17
CAGGTGAA	0.0265
CGGCGACA	0.0783
GATAAGGC	0.0376
GACGTCAA	-0.00044
GTTCGAGA	0.11
ATTTGAGC	-0.0055
CACAAGAA	0.105
AATTCAGG	0.109
GCCGGAGA	0.0857
TACAAGAA	0.169
CACAAAGC	0.161
CTCCTAGA	-0.0389
CTTAGCAC	-0.0653

Sequence	PBM E-score
GAGGACTA	0.0516
CGACATAG	0.15
GACAATAC	0.377
GAACAATA	0.144
GATTTTCA	0.209
CGACAAAC	0.36
GCTTGTCC	0.454
TCGGGAAA	0.176
GCCGACGC	0.0201
TAGTTTGA	0.113
ATCCTAGC	-0.118
CCGGACAG	0.227
GACACAAA	0.395
ACATACAC	0.207
ATGTCCAC	0.446
ACATTTTA	0.377
GAACAGGC	-0.164
AATGGAAT	0.238
GTGTGACA	0.17
CTTATGAC	0.233
ATATTCCA	0.212
GTTTAATA	0.315
GGCAAACC	-0.244
TACTAATA	0.0704
GGGACAGA	0.262

Sequence	PBM E-score
TAAAGATA	0.0041
ACCATGGG	-0.161
GACACACC	0.235
GCAAGGAC	0.395
AAGTACGG	0.0556
CGTGACAG	0.0649
ATACAAAT	0.335
ATCTGTTA	0.183
ACCGTCGT	0.142
GATCCGGA	0.0679
AACAAATA	0.211
ACTATGTC	0.292
ACGTTCAG	-0.0415
ACATATGG	0.262
ACAAAATG	0.312
GAGGGCCA	-0.104
AAACGTCT	0.24
GGAAGAAC	-0.012
AATAATAT	0.33
GAATGTAC	0.342
CGAGGAGA	-0.141
AATTGTAC	0.365
CGGACATC	0.387
CTCTGATA	0.112
CCTTTGCC	-0.104

Sequence	PBM E-score
CAAGGACA	0.484
ATGATCTG	0.0873
GGGACACA	0.449
GCTATGAA	-0.00947
ACGGTTAA	-0.117
CGCCAATC	-0.0945
ACACATTC	0.11
CAGAAAGC	-0.0396
AGCCCGCG	-0.185
AAGCAAGG	-0.0227
ACATAAAG	0.224
ATGACAAA	0.433
ACGAATCG	0.0506
TAGAGACA	0.377
AGAGATAT	0.0248
ATGTCTGA	0.425
AGCCATCC	-0.277
ACGACAAT	0.24
ATCCGGAC	0.297
CCTCGTTC	-0.202
AAATGTCG	0.412
GTAGGAGA	-0.204
